Screening data (PubChem)
KDM5B inhibitor: Primary screen for KDM5B Histone Demethylases FDH-coupled qHTS; AID 1347165, 2019; Lysine-specific demethylase 5B (Homo sapiens), Q9UGL1; 220,000 compounds, 2.6% hits; KDM5B demethylase, FDH-coupled NADH fluorescence (FDH is formaldehyde dehydrogenase); Potency, µM (highest dose often 57.7 µM), usual class: inhibitors; active = well fitted inhibition curve with a large enough effect; note: 0% is about no effect; nearly all actives have a fitted effect of over 70% in size
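Here, H3K4me3 peptide (12.5 µM in substrate mix) is demethylated by KDM5BΔAP, 200 nM final, after 10 min compound exposure. Formaldehyde product is coupled through FDH (0.25 U/mL in mix) to NADH fluorescence; 30-min ΔRFU feeds dose-response curves.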
An asterisk follows results filed as active; i = inactive. The entries come from a sample that favours hits as a whole. Potency is the fitted concentration of half-maximal effect.

SMILES	KDM5B inhibitor
N#Cc1c(/N=C/c2c(F)cccc2F)sc2c1CCCC2	i
COCCNC(=O)C[C@@H]1c2nc(-c3ccccc3)sc2C[C@@H]2[C@](C)(CO)[C@H](O)CC[C@]21C	28µM*
O=C(O)C(c1cccc2c1OCC2)N1CCC(OCc2cccnc2)CC1 (centres undefined)	i
CN(CC(=O)Nc1c(Cl)cccc1Cl)CC(=O)N1CCC(Cc2ccccc2)CC1	i
CC(C)CC(=O)N1CCCCCCNC(=O)[C@@H]2CCCC[C@@H]21	i
O=C(OCc1coc(-c2ccccc2)n1)C1=NN(C2CCS(=O)(=O)C2)C(=O)CC1 (centres undefined)	i
CC(C)NC(=O)c1ccc(Cn2ccn3nc4c(c3c2=O)CCCC4)cc1	i
O=C(c1ccncc1)N1CCC2(CC1)CN(c1ncccn1)CC2CO (centres undefined)	22µM*
O=C(COC(=O)c1ccc2ccccc2n1)c1ccc(Cl)cc1	i
O=Cc1cccc(-c2ccc(C(=O)O)cn2)c1	i
COc1ccccc1NC(=O)C(C)OC(=O)c1ccc2ccccc2n1 (centres undefined)	i
Cc1ccccc1-c1nc2cnccn2c1NCCC(=O)N1CCC(C)CC1	28µM*
CN1CCCC1c1nc(C2CN(C(=O)c3ccoc3)C2)no1 (centres undefined)	i
CC1(COc2cccnc2)COc2ccc(C(=O)NCC3CCOCC3)cc2N1 (centres undefined)	35µM*
O=C(NCc1cccnc1)c1nc(-c2cc(Cl)cc(Cl)c2)c2ccccn12	i
CCCC(C)NC(=O)c1cnn(-c2ccccc2F)c1-n1cccc1 (centres undefined)	i
CC(=O)N1CCN(S(=O)(=O)c2cccc(C(=O)N(C)Cc3ccccc3N3CCCC3)c2)CC1	i
CN(C)C(=O)c1nc(-c2ccc(F)cc2)c2cnccn12	35µM*
COc1ccc(S(=O)(=O)N2CCc3nn(C)c(=O)n3CC2)cc1Cl	i
O=C(NCC1CCCO1)c1cnc2c(c1)N(Cc1ccccc1)CCC2 (centres undefined)	40µM*
O=C1CN(C(=O)Cn2ccc3ccc(OCc4ccccc4)cc32)CCN1	i
CCc1nc(CN2CC[C@@H](c3ccc4c(c3)OCO4)[C@H](O)C2)c(C)[nH]1	25µM*
CC(C)C(=O)N1N=C(c2ccc(Cl)cc2)CC1c1ccc2nccnc2c1 (centres undefined)	i
COc1cccc(-c2ocnc2C(=O)NCc2ccc(OC)cc2OC)c1	i
O=C(Nc1nc2ccccc2s1)C1CCCc2ccccc21 (centres undefined)	i
SMILES	KDM5B inhibitor
Cn1c(NCc2ccc3c(c2)OCO3)nc2c1c(=O)n(Cc1ccccc1Cl)c(=O)n2C	i
Fc1ccccc1-c1cc2c(ccn2Cc2ccncc2)c(N2CCOCC2)n1	28µM*
Cn1cnnc1CC1CCCN(C(=O)NC2CCCC2)C1 (centres undefined)	i
N#Cc1ccc(CN2CCC3(CC(=O)Nc4ccccc4N3)C2)cc1 (centres undefined)	i
COc1cc2c(cc1OC)C(C[C@H]1CN(C(=O)Nc3ccc(Cl)cc3)CC[C@H]1CC(=O)O)=NCC2	28µM*
CN(C)c1cccc(C(=O)Nc2ccc(C#N)cc2)c1	i
CCN(CC)S(=O)(=O)c1cccc(NC(=O)COc2ncnc3sc(C)c(C)c23)c1	i
COc1ccc(CN[C@H]2[C@H](O)[C@H](O)C[C@@H]2c2ccc(C(F)(F)F)nc2)cc1	i
O=C(c1cccc(F)c1)N1CCCC(n2cc(-c3nc(C4CC4)no3)nn2)C1 (centres undefined)	i
COc1coc(CN2Cc3[nH]cnc3CC2C(=O)O)cc1=O (centres undefined)	i
COCCn1c(CO)nnc1C1CC(NC(=O)c2ccc3c(c2)CCO3)C1 (centres undefined)	i
CN(C(=O)c1cc2ccccc2oc1=O)C(c1ccccc1)c1ccccc1	i
CCOc1ccc(NC(=O)NC(C)c2ccc(Cl)s2)cc1 (centres undefined)	i
CN1C(=O)C(CC(=O)NCC2CCN(Cc3ccccc3F)CC2)=C2CCCCC21 (centres undefined)	i
Cc1cc(C)n(-c2nc3c(c(=O)n(CCc4ccccc4)c(=O)n3C)n2C(C)C)n1	i
COc1ccc(NC(=O)C2(C)CN(C)Cc3ccc(NCc4ccccc4)nc32)cc1 (centres undefined)	32µM*
Cc1ccc(CNC(=O)N2C[C@@H](F)C[C@H]2C(=O)N2CCc3ccccc3C2)cc1	i
CC12CC3CC(C)(C1)CC(NCc1ccc(C(=O)O)cc1)(C3)C2	i
O=C(Nc1ccc(Oc2ccccc2)cc1)C(Cc1ccccc1)n1cnnn1 (centres undefined)	i
CCc1ccc(C(=O)/C=C/c2ccc(O)cc2)cc1	i
Fc1ccccc1CNC(=S)NCc1ccccc1	i
O=C(NCC1CCCO1)c1ccnc(-c2nnc3ccc(Nc4ccccc4)nn23)c1 (centres undefined)	i
COc1ccc(OC)c(-c2nc(CN3CCCC(C(C)(C)O)C3)c(C)o2)c1 (centres undefined)	20µM*
CCCn1nc(C(=O)NCC(c2cccs2)N(C)C)c2ccccc2c1=O (centres undefined)	i
Cc1ccccc1C(=O)Nc1nonc1-c1ccc(Cl)cc1	i
SMILES	KDM5B inhibitor
O=C(NCCN1CCCCCC1)C1CC=CCC1 (centres undefined)	i
COc1cc(OC)cc(-c2onc(C)c2C(=O)NC2Cc3ccccc3C2)c1	i
O=[S+]([O-])(c1ccc(Cl)cc1)c1nnn2c1nc(NCc1ccncc1)c1ccccc12	89µM*
Cc1ccc(-c2cc(=O)c3cc(C)ccc3o2)cc1	i
O=C(c1ccncc1)N1CCC2(CC1)CC(N(Cc1ccc(F)cc1)C1CC1)CCO2 (centres undefined)	32µM*
Cc1cnc(C(=O)NC2CCc3nn(CC4CC4)c(=O)n3CC2)cn1 (centres undefined)	i
CCCc1noc(-c2ccn3c(CNC(=O)Cc4cccc(F)c4)nnc3c2)n1	7.1µM*
Cc1ccc(-c2ccc3nnc(CNC(=O)c4ccc(C)cc4C)n3n2)cc1	13µM*
CCCNc1c(NC(=O)Nc2ccc(OC)cc2OC)c(=O)oc2ccccc12	i
CCn1cc(CN(C)C(=O)[C@H]2CN(Cc3ccccc3)C[C@H]2C(=O)O)c(C)n1	i
COc1ccc([S+](=O)([O-])c2nnn3c2nc(NCCCOC(C)C)c2ccccc23)cc1	i
COc1cccc(CCC(=O)NC2CCN(c3cc(-c4ccccc4)[nH]n3)CC2)c1	i
CC(C)CNC(=O)CCNC(=O)c1ccccc1	i
O=C(NCCc1ccc(Cl)cc1)c1ccc2c(=O)n(-c3ccccc3)c(=O)[nH]c2c1	i
Cc1oc(-c2ccccc2)nc1CC(=O)NCCc1cccc(F)c1	i
Cc1nn2c(c1-c1ccccc1Oc1ccccc1)N(C(=O)Cc1ccc3c(c1)OCO3)CCC2	i
CCNc1c(NC(=O)c2cc(Cl)ccc2OC)c(=O)oc2ccccc12	i
COc1ccc(C(=O)Nc2cccc(-c3nnc4n3CCCC4)c2)cc1OC	i
CCc1ccc(C2=CC(c3ccccc3C)n3nnnc3N2)cc1 (centres undefined)	i
Cc1ccc(-c2noc([C@@H]3C[C@@H](O)CN3CC3CC3)n2)cc1F	i
COc1ccc(Nc2nc(N)c(C(=O)c3ccc(Br)cc3)s2)cc1OC	i
Cc1ccc(C(=O)N[C@@H]2CN(c3ncccn3)C[C@H]2CO)nc1	20µM*
CC(C)(C)c1ccc(NC(=O)CCc2ncc(-c3ccccc3)o2)cc1	i
CC(=O)N1C[C@@H]2CCCN3CCC[C@@H]([C@H]23)[C@H]1CCCC(=O)N1CCN(c2ccc(F)cc2)CC1	i
N#Cc1ccc(COc2ccc3ccccc3c2CN2CCCCC2)cc1	i
Cc1ccc(-c2ccc3nnc(CNC(=O)CSc4ccncc4)n3n2)cc1	28µM*
Cc1c(-c2ccc(F)cc2)[nH]c2ccc(CNC(=O)CN3CCOC3=O)cc12	28µM*
CCc1noc(-c2ccn3c(CNC(=O)c4ccccc4F)nnc3c2)n1	i
O=C(C[C@@H]1CCNC[C@@H]1Cc1cc(-c2ccccc2)on1)NCc1ccc(F)cc1	i
